Laboratory results reported in publication PMC5540273 (PLoS ONE, 2017).

Legend:
Details in all cases: concentration: 1 μM, replicates: in singlicate; n = 1
[1] = system: PHKG1
[2] = system: PHKG2
[3] = system: PIK3C2B
[4] = system: PIK3C2G
[5] = system: PIK3CA
[6] = system: PIK3CB
[7] = system: PIK3CD
[8] = system: PIK3CG
[9] = system: T1, PIK4CB
T1 construct: gene PI4KB

[10] = system: PIKFYVE
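Note: KINOMEscan kinase panel screen.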

Cc1c(Cn2ccn3c(=O)cc(N4CCOCC4)nc23)cccc1C(F)(F)F [GSK2289044]
%Inh [1]: 0% | %Inh [2]: 10% | %Inh [3]: 20% | %Inh [4]: 6% | %Inh [5]: 21% | %Inh [6]: 100% | %Inh [7]: 92% | %Inh [8]: 29% | %Inh [9]: 0% | %Inh [10]: 0%

Cn1ccc2ncnc(Oc3ccc(Nc4nc5ccccc5[nH]4)cc3)c21
%Inh [1]: 0% | %Inh [2]: 25% | %Inh [3]: 0% | %Inh [4]: 0% | %Inh [5]: 0% | %Inh [6]: 0% | %Inh [7]: 0% | %Inh [8]: 0% | %Inh [9]: 0% | %Inh [10]: 0%

COC(=O)c1c(-c2ccccc2)c2cc(OC)ccc2c(=O)n1Cc1ccccc1
%Inh [1]: 7% | %Inh [2]: 31% | %Inh [3]: 0% | %Inh [4]: 0% | %Inh [5]: 3% | %Inh [6]: 14% | %Inh [7]: 5% | %Inh [8]: 0% | %Inh [9]: 0% | %Inh [10]: 13%

CC(=O)Nc1nc2cnc(Nc3cc(NC(=O)c4cccc(CCC#N)c4)ccc3C)nc2s1
%Inh [1]: 0% | %Inh [2]: 8% | %Inh [3]: 9% | %Inh [4]: 78% | %Inh [5]: 2% | %Inh [6]: 0% | %Inh [7]: 0% | %Inh [8]: 8% | %Inh [9]: 0% | %Inh [10]: 0%

O=C(Nc1ccccc1)Nc1cccc(Oc2ccc3nccn3n2)c1
%Inh [1]: 0% | %Inh [2]: 9% | %Inh [3]: 0% | %Inh [4]: 0% | %Inh [5]: 0% | %Inh [6]: 0% | %Inh [7]: 14% | %Inh [8]: 6% | %Inh [9]: 0% | %Inh [10]: 0%

COc1cc(Nc2nccc(N3CCC(NC(=O)Nc4cc(C)ccc4C)C3)n2)cc(OC)c1OC (stereo not drawn) [GSK1379762]
%Inh [1]: 3% | %Inh [2]: 0% | %Inh [3]: 0% | %Inh [4]: 0% | %Inh [5]: 0% | %Inh [6]: 0% | %Inh [7]: 39% | %Inh [8]: 0% | %Inh [9]: 15% | %Inh [10]: 0%

Cn1ccc2ncnc(Oc3ccc(NC(=O)Nc4ccccc4)cc3)c21
%Inh [1]: 0% | %Inh [2]: 0% | %Inh [3]: 0% | %Inh [4]: 22% | %Inh [5]: 0% | %Inh [6]: 16% | %Inh [7]: 0% | %Inh [8]: 0% | %Inh [9]: 0% | %Inh [10]: 21%

Nc1ncnc2[nH]c(-c3ccccc3)nc12 [AH5015]
%Inh [1]: 0% | %Inh [2]: 0% | %Inh [3]: 0% | %Inh [4]: 0% | %Inh [5]: 0% | %Inh [6]: 0% | %Inh [7]: 0% | %Inh [8]: 0% | %Inh [9]: 37% | %Inh [10]: 8%

Cc1cc(N2Cc3ccccc3C2)nc(Nc2ccc(S(=O)(=O)N3CCOCC3)cc2)n1.Cl [GSK1669917]
%Inh [1]: 14% | %Inh [2]: 0% | %Inh [3]: 0% | %Inh [4]: 0% | %Inh [5]: 0% | %Inh [6]: 0% | %Inh [7]: 0% | %Inh [8]: 48% | %Inh [9]: 100% | %Inh [10]: 0%

Nc1nc(-c2nccs2)c(-c2ccnc3ccccc23)s1 [GW693542]
%Inh [1]: 2% | %Inh [2]: 0% | %Inh [3]: 0% | %Inh [4]: 0% | %Inh [5]: 0% | %Inh [6]: 0% | %Inh [7]: 0% | %Inh [8]: 0% | %Inh [9]: 0% | %Inh [10]: 0%

Cc1cc(NCC(c2ccccc2)c2ccccc2)nc(NCc2ccc(C(F)(F)F)cc2)n1 [GW497681]
%Inh [1]: 0% | %Inh [2]: 0% | %Inh [3]: 0% | %Inh [4]: 0% | %Inh [5]: 0% | %Inh [6]: 0% | %Inh [7]: 0% | %Inh [8]: 0% | %Inh [9]: 0% | %Inh [10]: 0%

COc1ccc2nc(-c3cccc(C)n3)nc(Nc3ccncc3)c2c1 [GSK204919]
%Inh [1]: 0% | %Inh [2]: 0% | %Inh [3]: 3% | %Inh [4]: 0% | %Inh [5]: 0% | %Inh [6]: 0% | %Inh [7]: 0% | %Inh [8]: 0% | %Inh [9]: 5% | %Inh [10]: 81%

CCn1c(-c2ccccn2)nc2cnccc21 [SB-736398]
%Inh [1]: 0% | %Inh [2]: 0% | %Inh [3]: 0% | %Inh [4]: 0% | %Inh [5]: 0% | %Inh [6]: 18% | %Inh [7]: 5% | %Inh [8]: 0% | %Inh [9]: 0% | %Inh [10]: 32%

Cl.NC(=O)c1cccc(Nc2nccc(Nc3ccc(Oc4cccc(Cl)c4)c(Cl)c3)n2)c1 [GW659008]
%Inh [1]: 4% | %Inh [2]: 0% | %Inh [3]: 0% | %Inh [4]: 0% | %Inh [5]: 0% | %Inh [6]: 0% | %Inh [7]: 0% | %Inh [8]: 0% | %Inh [9]: 82% | %Inh [10]: 0%

CC1=C(C(=O)Nc2cc3cn[nH]c3cc2F)C(c2ccc(C(F)(F)F)cc2)CC(=O)N1 (stereo not drawn) [GSK429286]
%Inh [1]: 0% | %Inh [2]: 0% | %Inh [3]: 0% | %Inh [4]: 0% | %Inh [5]: 0% | %Inh [6]: 0% | %Inh [7]: 34% | %Inh [8]: 0% | %Inh [9]: 0% | %Inh [10]: 0%

Cc1ccccc1-n1cnc2c(N)ncnc21 [SKF-97510]
%Inh [1]: 0% | %Inh [2]: 10% | %Inh [3]: 0% | %Inh [4]: 10% | %Inh [5]: 0% | %Inh [6]: 0% | %Inh [7]: 0% | %Inh [8]: 0% | %Inh [9]: 0% | %Inh [10]: 0%

Fc1cc(Cl)ccc1Nc1ccnc2cc(I)ccc12 [GW551191]
%Inh [1]: 0% | %Inh [2]: 0% | %Inh [3]: 0% | %Inh [4]: 0% | %Inh [5]: 0% | %Inh [6]: 0% | %Inh [7]: 0% | %Inh [8]: 0% | %Inh [9]: 0% | %Inh [10]: 0%

COc1cccc(NC(=O)NC2CCN(c3ccnc(Nc4ccc(F)cc4)n3)C2)c1 (stereo not drawn) [GSK1379721]
%Inh [1]: 0% | %Inh [2]: 0% | %Inh [3]: 11% | %Inh [4]: 0% | %Inh [5]: 3% | %Inh [6]: 0% | %Inh [7]: 0% | %Inh [8]: 13% | %Inh [9]: 0% | %Inh [10]: 31%
